Bioassay records as filed in PubChem BioAssay.
In the library only some 3.4% were active in any assay of this set; here they are far more common.
FBW7 act – activators of human E3 ligase FBW7 | Q969H0 | 650,000 compounds, 0.13% hits | AID 1259310 | AlphaScreen FBW7–phospho-cyclin E peptide binding, activator screen | normalized activity (activation), % at 26.1 µM; in the data active = normalized activity above about 1.9%;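 note: purified mutant Fbw7 with reduced substrate affinity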
TEAD-YAP block – TEAD-YAP interaction inhibition; HEK-TIYL cells, TEAD-Gal4/YAP UAS-luciferase luminescence; inhibition, % at 9.12 µM; 640,000 compounds, 1.4% hits; in the data active = inhibition above about 32%
GPR151 activ – activates the human receptor GPR151 | Q8TDV0 | PathHunter beta-arrestin GPR151 cells, luminescence | activation, % at 11.2 µM | 650,000 compounds, 1% hits | AID 1508602; in the data active = activation above about 4.9%
MITF inh – human MITF inhibition, primary screen; O75030; AlphaScreen MITF homodimerization, bead proximity signal; inhibition, % at 2.6 µM; 650,000 compounds, 0.91% hits; in the data active = inhibition above about 50%
GPR151 conf act – human GPR151 activation, confirmation screen; activation, % at 11.2 µM; 6,700 tested, under 10 active; AID 1508609; shares compounds with GPR151 activ; GPR151 PathHunter beta-arrestin cells, luminescence, 90 min; % of EA-reagent control over plate median;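 active = mean percent activation across replicates above the confirmation screen cutoff of 4.91%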
GPR119 ag – GPR119 activation, counter-screen for GPR151 activators; activation, % at 11.2 µM; shares compounds with GPR151 activ; AID 1508611; 6,700 compounds, 0.3% hits; GPR119 PathHunter beta-arrestin cells, luminescence, 90 min; 0 = compound-well median, 100 = enzyme-acceptor control;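 active = mean percent activation in the counterscreen above 29.09%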;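 note: counterscreen on off-target GPR119 to flag nonselective hits from the GPR151 activator screen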
Target sequence (Q8TDV5 whole entry, looked up): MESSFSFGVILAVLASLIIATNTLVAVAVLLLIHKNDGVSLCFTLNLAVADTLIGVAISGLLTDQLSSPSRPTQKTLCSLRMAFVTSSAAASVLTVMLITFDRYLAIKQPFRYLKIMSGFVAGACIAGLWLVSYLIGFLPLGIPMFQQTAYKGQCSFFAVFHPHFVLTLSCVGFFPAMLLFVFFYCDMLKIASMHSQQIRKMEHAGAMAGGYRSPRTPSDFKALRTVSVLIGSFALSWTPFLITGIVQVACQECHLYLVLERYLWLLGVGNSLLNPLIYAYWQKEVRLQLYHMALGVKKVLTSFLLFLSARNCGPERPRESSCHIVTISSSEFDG
Each line names hits and unclear results; the compound was inactive in the other large screens (follow-up assays come after a bar, where shown); ! = not confirmed by another sample.

O=C(Nc1ccc(Cl)c(-c2nc3ccccc3o2)c1)c1ccccc1Br	GPR151 activ 5.9 | GPR151 conf act inactive | GPR119 ag inactive
Cc1cc(C(=O)NCCc2ccc(S(N)(=O)=O)cc2)cs1	none
Cc1ccc(-c2nc(C3CCCN3C(=O)CCCC(=O)O)n3ccccc23)cc1 (centres undefined)	GPR151 activ 5.5 | GPR151 conf act inactive | GPR119 ag inactive
O=C(Nc1nc(-c2nc3ccccc3s2)cs1)c1ccccc1Oc1ccccc1	none
Cc1cnc(Nc2ncccn2)nc1Nc1ccc(N2CCOCC2)cc1	none
CC(C)Oc1ccc(NC(=O)/C=C/c2ccc(F)cc2)cc1	GPR151 activ 6.7 | GPR151 conf act inactive | GPR119 ag inactive
Clc1ccccc1CN1CCCC(c2nc3ccccc3[nH]2)C1 (centres undefined)	none
CC(=O)n1c(O)c(/C=C2\C=c3cccc(C)c3=NC2=O)sc1=N	none
COC(=O)C1=C(C(=O)OC)SC2(S1)C(C(=O)OC)=C(C(=O)OC)SC1=C2c2cc(C)c(C)cc2NC1(C)C	GPR151 activ 5.8 | GPR151 conf act inactive | GPR119 ag inactive
CC(C)CCN1CCNC(=O)C1CC(=O)NCC1(c2ccccc2)CCOCC1 (centres undefined)	GPR151 activ 6.1 | GPR151 conf act inactive | GPR119 ag inactive
NC(=O)C1CCN(C(=O)CSc2c3c(nc4ccccc24)CCCC3)CC1	none
Cc1nc2nc[nH]n2c(=O)c1CCC(=O)NCc1ccccc1	none
CCCOc1ccccc1C1C(C(=O)OCCc2ccccc2)=C(C)NC2=C1C(=O)CC(c1ccc(OC)cc1)C2 (centres undefined)	none
COc1ccc(-n2nc([N+](=O)[O-])c(=Nc3ccc(C)cc3C)n2O)cc1	none
O=c1[nH]c2ccc(S(=O)(=O)N3CCN(c4ccccn4)CC3)cc2s1	GPR151 activ 5.1 | GPR151 conf act inactive | GPR119 ag inactive
O=C(NCc1cccc(C(F)(F)F)c1)C1CCN(c2ccc(Nc3ccccc3)nn2)CC1	none
CC(C)(CN1CCN(c2ccccc2)CC1)NS(=O)(=O)c1ccccc1	GPR151 activ 5.5 | GPR151 conf act inactive | GPR119 ag inactive
CC(=O)Nc1ccccc1OCC(=O)N(C(C)C)C(C)C	none
COc1ccc(NC(=O)c2cc3cc(Cl)ccc3oc2=O)cc1	GPR151 activ 6.3 | GPR151 conf act inactive | GPR119 ag inactive
CCCC(=O)C1=C(N2CCCC2)CC(C)(C)CC1=O	none
CC(C)(C)OC(=O)N1CCC[C@@H]1C(=O)Nc1ccc2[nH]ncc2c1	GPR151 activ 5.8 | GPR151 conf act inactive | GPR119 ag inactive
CC1=CC(=O)C(Cl)=C(C)/C1=N\S(=O)(=O)c1ccc(C)cc1	none
COc1ccc2c(c1)sc1ncc(C(=O)N(C)C(C)C)c(=O)n12	none
CC(=O)Oc1cccc(/C=C2/C(=O)NN(c3ccc(C)c(C)c3)C2=O)c1	GPR151 activ 5.0 | GPR151 conf act inactive | GPR119 ag inactive
CC1(C2CCN(Cc3nc(-c4ccccc4)cs3)CC2)NC(=O)NC1=O (centres undefined)	GPR151 activ 5.6 | GPR151 conf act inactive | GPR119 ag inactive
Cc1cc(S(=O)(=O)N2CCCC(CNC(=O)c3cc4ccccc4[nH]3)C2)c(C)s1 (centres undefined)	GPR151 activ 6.2 | GPR151 conf act inactive | GPR119 ag inactive
COC(=O)COc1ccc(/C=C2\Oc3cc(OC)ccc3C2=O)cc1OC	none
COc1ccc(S(=O)(=O)NCCCCc2ccccc2)cc1	none
Cn1cccc1CN1CC[C@H]2[C@H](CCC(=O)N2Cc2ccc(F)cc2)C1	none
O=C(CCSc1ccccc1)Nc1nc2ccccc2s1	GPR151 activ 5.0 | GPR151 conf act inactive | GPR119 ag inactive
CN1C(=O)[C@H]2CN(C(=O)c3ccc(Cl)cc3)CCN2C(=O)[C@@H]1CO	none
CCCNC(=O)c1cnc(-c2ccc(N3CCOCC3)nc2)s1	none
COc1cc(S(=O)(=O)n2ccnc2)ccc1Br	GPR151 activ 5.7 | GPR151 conf act inactive | GPR119 ag inactive
CCOc1ccc(C2C(C#N)=C(N)OC3=C2C(=O)CC(C)(C)C3)cc1 (centres undefined)	GPR151 activ 8.0 | GPR151 conf act inactive | GPR119 ag inactive
Cc1cc(C)n2nc(C(=O)N/N=C/c3cc(Cl)cc([N+](=O)[O-])c3O)nc2n1	none
